Sampled rows, rich in hits. Any-hit rate of the full collection: about 3.5%.
FBW7 act: FBW7 E3 ligase activators, primary screen, biochemical, AlphaScreen, human; AID 1259310, 2017; F-box/WD repeat-containing protein 7 (Homo sapiens), Q969H0; AlphaScreen FBW7–phospho-cyclin E peptide binding, activator screen; normalized activity (activation), % at 26.1 µM; actives 0.13% (n = 650,000); in the data active = normalized activity above about 1.9%;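 note: purified mutant Fbw7 with reduced substrate affinity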
Target sequence (Q969H0 whole entry, looked up): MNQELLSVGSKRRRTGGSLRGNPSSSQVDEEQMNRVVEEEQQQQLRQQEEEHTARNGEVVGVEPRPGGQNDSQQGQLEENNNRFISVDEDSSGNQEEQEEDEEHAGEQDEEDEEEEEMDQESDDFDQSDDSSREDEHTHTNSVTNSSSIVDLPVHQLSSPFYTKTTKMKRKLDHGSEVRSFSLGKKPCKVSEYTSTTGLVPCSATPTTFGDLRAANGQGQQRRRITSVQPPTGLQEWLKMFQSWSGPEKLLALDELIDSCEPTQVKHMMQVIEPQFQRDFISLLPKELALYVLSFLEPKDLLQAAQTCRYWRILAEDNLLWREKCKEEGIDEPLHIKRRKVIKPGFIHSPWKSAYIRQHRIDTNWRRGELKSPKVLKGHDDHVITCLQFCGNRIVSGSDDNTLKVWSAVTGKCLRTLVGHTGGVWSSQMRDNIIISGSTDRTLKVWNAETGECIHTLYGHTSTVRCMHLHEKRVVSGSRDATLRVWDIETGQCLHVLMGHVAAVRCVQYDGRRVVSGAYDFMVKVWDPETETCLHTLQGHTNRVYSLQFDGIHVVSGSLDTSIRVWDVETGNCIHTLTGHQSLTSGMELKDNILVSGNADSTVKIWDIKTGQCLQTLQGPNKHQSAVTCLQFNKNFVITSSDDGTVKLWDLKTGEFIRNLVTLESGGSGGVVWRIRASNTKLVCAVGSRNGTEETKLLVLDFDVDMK
MITF primary: MITF inhibitors, primary screen, biochemical, AlphaScreen, human. AID 1259374, 2018. actives 0.91% (n = 650,000). inhibition, % at 2.6 µM. Microphthalmia-associated transcription factor (Homo sapiens), O75030. AlphaScreen MITF homodimerization, bead proximity signal; in the data active = inhibition above about 50%;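 note: 0% = vehicle wells with protein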
TEAD-YAP inh: TEAD-YAP interaction inhibition, primary screen, TEAD-YAP interaction inhibitor project, luminescence, HEK-TIYL cells | TEAD-Gal4/YAP UAS-luciferase luminescence | inhibition, % at 9.12 µM | actives 1.4% (n = 640,000) | AID 1259422, 2018; in the data active = inhibition above about 32%;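 note: 0% = median of test compound wells and 100% = reference inhibitor wells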
GPR151 ag: activators of human GPR151, primary screen, cell-based, PathHunter beta-arrestin, luminescence; activation, % at 11.2 µM; actives 1% (n = 650,000); PathHunter beta-arrestin GPR151 cells; G-protein coupled receptor 151 (Homo sapiens), Q8TDV0; in the data active = activation above about 4.9%;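 note: 0% = median of compound wells and 100% = cells with positive control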
MITF confirm: MITF inhibitors, retest of hits, confirmation, biochemical, AlphaScreen, triplicate; shares compounds with MITF primary; inhibition, % at 2.6 µM; actives 16% (n = 4,700); AlphaScreen MITF homodimerization, biotin/His-MITF beads; AID 1259372, 2018;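 active = inhibition above a cutoff derived from the DMSO control wells, cut at about 28% in these data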;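 note: 0% = MITF dimer wells with DMSO only; inhibitors lower the bead chemiluminescence by keeping MITF from dimerizing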
AlphaScreen DR: AlphaScreen optical interference compounds, dose response, counter-screen, biochemical, HTS; shares compounds with MITF primary; AlphaScreen optical interference counterscreen, cell-free; IC50, µM; actives 6% (n = 480); AID 1259373, 2018; call rule not given here
AS interf ctr: AlphaScreen optical interference compounds, counter-screen for MITF inhibitor project, biochemical, triplicate; shares compounds with MITF primary; LysRS AlphaScreen counterscreen, signal interference; inhibition, % at 2.6 µM; actives 7.6% (n = 4,700); AID 1259376, 2018;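 active = inhibition above a cutoff derived from the DMSO control wells, cut at about 30% in these data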
Starred values were filed as active, the others as inactive.

COc1ccc(CN2CCC(N3CC(C)OC(C)C3)CC2)c(OC)c1OC (stereo not given) was read as FBW7 act 0, MITF primary 65*, TEAD-YAP inh 9, GPR151 ag 1, MITF confirm -2 and AS interf ctr 2.
Screening C/C(=N\Nc1nc2ccccc2o1)c1ccccn1 returned FBW7 act -1, MITF primary 55*, TEAD-YAP inh -9, GPR151 ag -2, MITF confirm 4 and AS interf ctr 3.
`COc1cc(OC)nc(Oc2cccnc2C(=O)NNc2ccccc2)n1` gave FBW7 act -1, MITF primary 54*, TEAD-YAP inh -7, GPR151 ag 2, MITF confirm 36* and AS interf ctr 70*.
CC(C)NCC(=O)Nc1c2c(nc3c1CCC3)CCCC2 was read as FBW7 act 0, MITF primary 75*, TEAD-YAP inh 0, GPR151 ag -1, MITF confirm 1 and AS interf ctr -3.
For COc1ccc(Nc2ncnc3c2c(-c2ccccc2)cn3-c2ccc(Br)cc2)cc1OC the results were FBW7 act 1, MITF primary 17, TEAD-YAP inh 4 and GPR151 ag -1.
For O=C(CCCl)Nc1ncc(Cc2ccccc2)s1 the results were FBW7 act 0, MITF primary 8, TEAD-YAP inh -1 and GPR151 ag 1.
Screening O=C(NCc1ccccc1)NC1(C(=O)N2CCCC2)CCCCC1 returned FBW7 act -1, MITF primary 68*, TEAD-YAP inh -1, GPR151 ag -1, MITF confirm 9 and AS interf ctr 32*.
O=C1N=C(c2ccccc2)S/C1=C/C=C\c1ccccc1 was read as FBW7 act 0, MITF primary 13, TEAD-YAP inh 15 and GPR151 ag 0.
COCCn1cc(/C=C2/C(=O)Nc3ccccc32)c2ccccc21 was read as FBW7 act 0, MITF primary 10, TEAD-YAP inh 13 and GPR151 ag 0.
Screening CCS(=O)(=O)Nc1cc([N+](=O)[O-])ccc1OC returned FBW7 act 0, MITF primary -6, TEAD-YAP inh 7 and GPR151 ag 0.
For COC(=O)CSc1nnc(-c2cnccn2)n1C the results were FBW7 act 0, MITF primary 65*, TEAD-YAP inh -4, GPR151 ag 0, MITF confirm 36*, AlphaScreen DR >6.5 and AS interf ctr 11.
For CC(C)N(CCNC(=O)C1CCN(c2ccc(Nc3ccc4ncccc4c3)nn2)CC1)C(C)C the results were FBW7 act 0, MITF primary -34, TEAD-YAP inh -1 and GPR151 ag 0.
Screening COc1ccccc1-c1cc(C(=O)N/N=C\c2ccccc2)[nH]n1 returned FBW7 act 0, MITF primary 3, TEAD-YAP inh -3 and GPR151 ag 3.
For CCOc1ccc(N(C(C)C(=O)Nc2ccc(Cl)cc2C)S(C)(=O)=O)cc1 (stereo not given) the results were FBW7 act 1, MITF primary 10, TEAD-YAP inh 6 and GPR151 ag 1.
COc1ccc(C[C@@H]2NC(=O)[C@H]3CN(C(=O)NC4CCCCC4)CCN3C2=O)cc1 was read as FBW7 act 1, MITF primary 73*, TEAD-YAP inh 7, GPR151 ag 1, MITF confirm 62*, AlphaScreen DR >6.5 and AS interf ctr -4.
O=C(CC(NCc1ccccn1)C(=O)O)Nc1cccc(Cl)c1 (stereo not given) was read as FBW7 act -1, MITF primary 112*, TEAD-YAP inh -8, GPR151 ag -1, MITF confirm 84* and AS interf ctr 100*.
COc1ccc(COCC(O)CN2CCN(CCc3ccccn3)CC2)cc1 (stereo not given) was read as FBW7 act 0, MITF primary 78*, TEAD-YAP inh -13, GPR151 ag -1, MITF confirm -10 and AS interf ctr -6.
For Cc1ccc(C(=O)c2cccnc2)cc1 the results were FBW7 act 0, MITF primary 0, TEAD-YAP inh -12 and GPR151 ag 1.
For Cc1ccc(CNC(=O)CCC2CCCN(S(=O)(=O)N(C)C)C2)o1 (stereo not given) the results were FBW7 act 0, MITF primary 5, TEAD-YAP inh -1 and GPR151 ag 2.
CCOC(=O)C(=CNc1ccccc1N)C(=O)OCC was read as FBW7 act 0, MITF primary 10, TEAD-YAP inh -9 and GPR151 ag 0.
`O=C(c1ccncc1)N1CCN(Cc2ccccc2[N+](=O)[O-])CC1` gave FBW7 act 0, MITF primary 78*, TEAD-YAP inh -6, GPR151 ag -1, MITF confirm 74*, AlphaScreen DR >6.1 and AS interf ctr -10.
CN(CCC1CCCCO1)C(=O)CC1(c2cccc(F)c2)CC(=O)N(C2CCCC2)C1=O (stereo not given) was read as FBW7 act 0, MITF primary 9, TEAD-YAP inh -12 and GPR151 ag 1.
Screening CC1=C(C(=O)Nc2ccccc2C)C(c2ccccc2)C(C#N)=C(SCC(=O)Nc2ccccc2C)N1 (stereo not given) returned FBW7 act 0, MITF primary 23, TEAD-YAP inh 2 and GPR151 ag 1.
`CCC(C)c1ccccc1OCCNC(C)C` (stereo not given) gave FBW7 act 0, MITF primary 85*, TEAD-YAP inh 10, GPR151 ag 0, MITF confirm -10 and AS interf ctr -1.
Screening C=CCC1(NCc2ccco2)CCN(C)CC1 returned FBW7 act 0, MITF primary 63*, TEAD-YAP inh -4, GPR151 ag 0, MITF confirm 0 and AS interf ctr -3.
`CC(C)c1ccc2nc(SCC(=O)NCC3CCCO3)c(C#N)cc2c1` (stereo not given) gave FBW7 act 0, MITF primary 66*, TEAD-YAP inh 9, GPR151 ag 0, MITF confirm 11 and AS interf ctr 19.
For CC(C)(CO)NCC(O)COCc1ccc(Cl)cc1 (stereo not given) the results were FBW7 act 1, MITF primary -5, TEAD-YAP inh 7 and GPR151 ag 0.
Cc1nnc(CNC(=O)c2cnn(-c3ccccc3)c2C)o1 was read as FBW7 act 0, MITF primary 6, TEAD-YAP inh 3 and GPR151 ag 1.

Compound activity as filed in PubChem BioAssay.
